# Records with an inconclusive call do not appear. A number with no mark means an inactive call. Calls of active or inactive are those of the source. Calls come from the whole dose curve; as a rule, active = well fitted inhibition curve with a large enough effect; inconclusive = small, poorly fitted or top-dose-only effect; inactive = flat fitted curve, though single readings scatter.
# Biological target: Ubiquitin carboxyl-terminal hydrolase 1 (Homo sapiens) (UniProt O94782)
# Assay: Inhibitors of USP1/UAF1: Pilot qHTS (AID 504865); note: nearly all actives have a fitted effect of over 35% in size;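 for activity change, negative = inhibition: rhodamine fluorescence freed from ubiquitin-rhodamine substrate followed over time; top concentration of the series differs between compounds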
# Details: purified USP1/UAF1, Ub-rhodamine cleavage fluorescence; series mostly up to 114 µM; activity change, negative = inhibition: at the top concentration
# Summary of the method: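 USP1/UAF1 complex (1nM) preincubated with compound 15 min at room temperature, then Ub-Rho substrate (150nM final) added. Fluorescence read kinetically at 480/540 nm, 6 reads every 60 seconds. Buffer: 50mM HEPES pH 7.8, 0.5mM EDTA, 0.1 mg/ml BSA, 1mM TCEP, 0.01% Tween-20.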
# % is set by controls: 0 for no effect and ±100 for the full control effect; potency is the fitted concentration of half-maximal effect.
# Sequence of Ubiquitin carboxyl-terminal hydrolase 1 (Homo sapiens) (O94782 whole entry, looked up): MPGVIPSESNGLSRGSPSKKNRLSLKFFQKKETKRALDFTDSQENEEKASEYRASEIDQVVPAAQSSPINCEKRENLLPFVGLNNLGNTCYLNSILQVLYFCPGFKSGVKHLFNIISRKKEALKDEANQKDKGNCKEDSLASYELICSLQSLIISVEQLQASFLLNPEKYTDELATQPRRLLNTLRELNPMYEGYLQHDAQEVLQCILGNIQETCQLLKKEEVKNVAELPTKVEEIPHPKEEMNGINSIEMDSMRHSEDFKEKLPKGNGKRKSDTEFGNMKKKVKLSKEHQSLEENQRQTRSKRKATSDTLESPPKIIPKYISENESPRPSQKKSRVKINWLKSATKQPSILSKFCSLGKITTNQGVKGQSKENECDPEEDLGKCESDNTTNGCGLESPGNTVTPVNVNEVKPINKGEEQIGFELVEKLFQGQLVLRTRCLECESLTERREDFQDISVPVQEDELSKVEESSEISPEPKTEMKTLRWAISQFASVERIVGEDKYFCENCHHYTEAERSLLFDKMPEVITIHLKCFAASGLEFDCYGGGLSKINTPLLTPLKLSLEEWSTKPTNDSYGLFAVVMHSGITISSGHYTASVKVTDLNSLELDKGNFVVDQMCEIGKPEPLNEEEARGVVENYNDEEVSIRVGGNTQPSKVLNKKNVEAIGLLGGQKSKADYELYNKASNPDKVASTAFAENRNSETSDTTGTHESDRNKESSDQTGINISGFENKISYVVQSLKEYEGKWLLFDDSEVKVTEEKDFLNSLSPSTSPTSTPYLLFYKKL
SMILES,"activity change, negative = inhibition",Potency
COc1ccc2[nH]c(S(=O)Cc3ncc(C)c(OC)c3C)nc2n1 (stereo not drawn),-8.33%,–
O=Cc1ccccc1C=O,–,50.1 µM (active)
O=c1cc[nH]c(=O)[nH]1,-10.3%,–
CCCCOc1cc(C(=O)OCCN(CC)CC)ccc1N,-13.1% [at 54.9 µM],–
C[C@@H]1CN(c2c(F)c(F)c3c(=O)c(C(=O)O)cn(C4CC4)c3c2F)C[C@H](C)N1,0.956%,–
O=C(O)CC(O)C(=O)O (stereo not drawn),-3.71%,–
CN1CCC[C@@H]1Cc1c[nH]c2ccc(CCS(=O)(=O)c3ccccc3)cc12,-7.02%,–
CCN(CC)CCNC(C(=O)OCCC(C)C)c1ccccc1 (stereo not drawn),-8.3%,–
COc1ccc2c(c1)C(=O)N(CCc1ccc(S(=O)(=O)NC(=O)NC3CCCCC3)cc1)C(=O)C2(C)C,-10.1% [at 54.9 µM],–
C[C@H]1O[C@@H](n2cc(F)c(=O)[nH]c2=O)[C@H](O)[C@@H]1O,-5.32%,–
Cn1cc[nH]c1=S,–,inactive
NC(CSCC(=O)O)C(=O)O (stereo not drawn),4.15%,–
O=C(O)c1ccccc1-c1ccc(C(F)(F)F)cc1,0.705%,–
CCC(=O)Nc1ccc(O)cc1,-9.34%,–
CC(=O)Nc1ccc(/C=N/NC(N)=S)cc1,–,inactive
Oc1cn2c(n1)Nc1ccc(Cl)c(Cl)c1C2,-7.17%,–
COc1cc2[nH]c(=O)[nH]c(=O)c2cc1OC,-8.28% [at 54.9 µM],–
CN1CCCCC1CCN1c2ccccc2Sc2ccc(S(C)=O)cc21 (stereo not drawn),-9.43%,–
O=C(O)[C@@H]1CSCN1,-3.23%,–

SMILES,"activity change, negative = inhibition",Potency
CC(=O)NC(Cc1ccccc1)C(=O)O (stereo not drawn),1.64%,–
CC(=O)Oc1ccc(C2(c3ccc(OC(C)=O)cc3)C(=O)Nc3ccccc32)cc1,–,inactive
CCCCN(CCCC)CCCOC(=O)c1ccc(N)cc1,2.49% [at 54.9 µM],–
CC(=O)c1ccc2c(c1)N(CCCN(C)C)c1ccccc1S2,-1.18% [at 54.9 µM],–
NCC(=O)CCC(=O)O,-5.93%,–
[O-][n+]1cccc(CO)c1,-1.56%,–
Cn1c(=O)c2c(ncn2CC2OCCO2)n(C)c1=O,-4.14%,–
CCOc1ccc2ccccc2c1C(=O)N[C@@H]1C(=O)N2[C@@H]1SC(C)(C)[C@@H]2C(=O)O,5.43% [at 54.9 µM],–
CC(C)(C)NCC(O)COc1ccc(NC(=O)NC2CCCCC2)cc1 (stereo not drawn),-4.91%,–
C[C@H](N)[C@H](O)c1cccc(O)c1,-0.841% [at 54.9 µM],–
CCCCN1CCCC[C@H]1C(=O)Nc1c(C)cccc1C,–,inactive
O=c1cc[nH]c(=S)[nH]1,-3.05%,–
O=C1NC(=O)[C@@]2(CCOc3ccc(F)cc32)N1,-1.3%,–
Cc1c(Cl)cccc1Nc1ccccc1C(=O)O,-13.3% [at 54.9 µM],–
Nc1nc2c(ncn2CCC(CO)CO)c(=O)[nH]1,-3.72%,–
CC[C@@]1(c2ccccc2)NC(=O)N(C)C1=O,-8.16%,–
Cc1ncc(COP(=O)(O)O)c(C=O)c1O,-9.6%,–
O=C(O)c1ccccn1,2.76%,–
O=C(O)COc1nn(Cc2ccccc2)c2ccccc12,-9.17%,–

# — PubChem BioAssay (NCATS)
